Inconclusive results are not listed. A number with no mark means an inactive call. Calls of active or inactive are those of the source. Calls follow the shape of the dose curve; as a rule, active = well fitted activation curve with a large enough effect in the repeat runs; inconclusive = weak or mixed curves; inactive = no such curve, though single readings can be large or run the other way.
Biological target: Aryl hydrocarbon receptor (Homo sapiens) (UniProt P35869)
Test: qHTS assay to identify small molecule that activate the aryl hydrocarbon receptor (AhR) signaling pathway (AID 743085); also: nearly all actives have a fitted effect of over 15% in size;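 as to activation: HG2L7.5c1 human HepG2 liver cells with stably integrated DRE-driven firefly reporter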
Details: HepG2 AhR-luc (HG2L7.5c1), luciferase, 24 h; series mostly up to 70.3 µM; activation: at the top concentration
Description: U.S. Tox21 Program National Center for Advancing Translational Sciences [NCATS] NIH Chemical Genomics Center [NCGC] U.S. Environmental Protection Agency [EPA] National Institutes of Environmental Health Sciences [NIEHS] National Toxicology Program [NTP] U.S. Food and Drug Administration [FDA] Tox21 Assay overview: The Aryl hydrocarbon Receptor (AhR), a member of the family of basic helix-loop-helix transcription factors, is crucial to adaptive responses to environmental changes. AhR mediates cellular responses to environmental pollutants such as aromatic hydrocarbons through induction of phase I and II enzymes but also interacts with other nuclear receptor signaling pathways. A cell based HepG2-AhR-luc assay (HG2L7.5c1 cell line, developed by Dr. Michael S. Denison, University of California at Davis, was used to assess the activation of AhR. HepG2 (human hepatocellular carcinoma) cells were stably transfected with an Ah receptor-responsive firefly luciferase reporter gene plasmid containing 20 dioxin responsive elements and luciferase reporter gene. Increased luciferase activity can be used to identify the compounds that induce AhR activation.
Tox21 Assay Protocol Summary: 4000 cells in 5 uL/well were dispensed into white wall/solid bottom 1536-well plates using a Multidrop Combi (Thermo Fisher Scientific Inc., Waltham, MA) dispenser. After the assay plates were incubated at 37C for 5 h, 23 nL of compound or DMSO vehicle was transferred to the assay plates by a pintool station (Kalypsys, San Diego, CA). The plates were incubated at 37C for 24 hr. After 1 ul/well of CellTiter-Fluor reagent (Promega, Madison, WI) was added into the assay plates using a Flying Reagent Dispenser (FRD) (Aurora Discovery, CA), the assay plates were incubated at 37C for 30 min. The fluorescence intensity in the plates was measured using a ViewLux plate reader (PerkinElmer, Shelton, CT), followed by the addition of 4 uL of ONE-Glo Luciferase Assay reagent (Promega) using an FRD (Aurora Discovery). After the assay plates were incubated at room temperature for 30 min, luminescence intensity was measured using a ViewLux plate reader (Perkin Elmer).
% is scaled to controls: 0 for no effect and ±100 for the full control effect; potency is read from the fitted curve at half-maximal effect.

Chain of Aryl hydrocarbon receptor (Homo sapiens) (P35869 whole entry, looked up): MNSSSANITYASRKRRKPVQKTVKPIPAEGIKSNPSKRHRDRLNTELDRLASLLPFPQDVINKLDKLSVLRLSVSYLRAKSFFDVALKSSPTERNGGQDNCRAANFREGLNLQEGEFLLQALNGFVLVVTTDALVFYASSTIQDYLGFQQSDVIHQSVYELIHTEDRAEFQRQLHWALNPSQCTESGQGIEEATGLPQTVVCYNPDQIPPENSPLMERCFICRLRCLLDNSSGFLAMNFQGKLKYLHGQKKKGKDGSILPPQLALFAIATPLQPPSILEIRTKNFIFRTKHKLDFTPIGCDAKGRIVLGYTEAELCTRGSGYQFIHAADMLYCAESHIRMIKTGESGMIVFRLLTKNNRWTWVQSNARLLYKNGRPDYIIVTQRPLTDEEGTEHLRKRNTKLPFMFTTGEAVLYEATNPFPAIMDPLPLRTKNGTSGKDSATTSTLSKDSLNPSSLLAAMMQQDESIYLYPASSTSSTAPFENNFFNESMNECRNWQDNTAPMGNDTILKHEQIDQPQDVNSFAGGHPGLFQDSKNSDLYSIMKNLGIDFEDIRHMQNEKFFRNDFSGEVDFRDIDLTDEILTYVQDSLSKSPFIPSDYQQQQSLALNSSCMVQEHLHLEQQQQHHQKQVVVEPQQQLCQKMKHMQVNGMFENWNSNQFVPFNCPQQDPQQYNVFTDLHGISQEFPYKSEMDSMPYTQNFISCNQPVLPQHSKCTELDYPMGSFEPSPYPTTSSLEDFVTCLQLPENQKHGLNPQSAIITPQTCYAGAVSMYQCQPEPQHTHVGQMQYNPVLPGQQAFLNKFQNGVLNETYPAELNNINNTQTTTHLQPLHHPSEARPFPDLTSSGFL

SMILES | activation [%] | Potency
CO[C@H]1C=CO[C@@]2(C)Oc3c(C)c(O)c4c(O)c(c(/C=N/N5CCN(C6CCCC6)CC5)c(O)c4c3C2=O)NC(=O)/C(C)=C\C=C[C@H](C)[C@H](O)[C@@H](C)[C@@H](O)[C@@H](C)[C@H](OC(C)=O)[C@@H]1C | -0.581 | –
CO[C@H]1O[C@@H]2O[C@@]3(C)CC[C@H]4[C@H](C)CC[C@@H]([C@H]1C)[C@@]24OO3 | 0.53 | –
COC(=O)[C@@H](N)CS | 0.373 | –
CS(=O)(=O)c1ccc(C2=C(c3ccccc3)C(=O)OC2)cc1 | -0.115 | –
O=C1O[C@H]2[C@H](O)[C@@H]1OC(O)[C@H]2O (stereo not given in full) | -2.57 | –
CN1c2c(nc(N)[nH]c2=O)NCC1CNc1ccc(C(=O)NC(CCC(=O)O)C(=O)O)cc1 (stereo not given) | 3.76 | –
c1ccc2c(CCC3CCNCC3)c[nH]c2c1 | – | 11.9 µM (active)
COC(=O)CC[C@H](N)C(=O)O | -2.66 | –
CN(C)CCC=C1c2ccccc2C(C)(C)c2ccccc21 | 0.0992 | –
CCC(c1ccccc1)c1noc(CCN(CC)CC)n1 (stereo not given) | -2.58 | –
O=C(O)[C@H]1/C(=C/CO)O[C@@H]2CC(=O)N21 | -0.0241 | –
CC(=O)OC[C@H]1O[C@@H](O[C@H]2[C@H](O)[C@@H](OC(=O)c3ccccc3C(=O)O)[C@H](O)O[C@@H]2COC(C)=O)[C@H](O)[C@@H](OC(=O)c2ccccc2C(=O)O)[C@@H]1O | -1.91 | –
CN1CCN(C2=Nc3ccccc3Cc3ccccc32)CC1 | -1.02 | –
[O]=[Bi][O]C(=O)[O][Bi]=[O] | -0.826 | –
Cc1nnc(C(C)C)n1C1C[C@H]2CC[C@@H](C1)N2CC[C@H](NC(=O)C1CCC(F)(F)CC1)c1ccccc1 (stereo not given in full) | -0.955 | –
CO[C@H]1C[C@H](O[C@@H]2/C(C)=C/C[C@@H]3C[C@@H](C[C@]4(CC[C@H](C)[C@@H](C5CCCCC5)O4)O3)OC(=O)[C@@H]3C=C(C)/C(=N/O)[C@H]4OC/C(=C\C=C\[C@@H]2C)[C@]43O)O[C@@H](C)[C@@H]1O | -1.14 | –
Nc1ccn(C[C@@H](CO)OCP(=O)(O)O)c(=O)n1 | 4.8 | –
COC(=O)C1=C(C)NC(C)=C(C(=O)O[C@H]2CCN(Cc3ccccc3)C2)[C@H]1c1cccc([N+](=O)[O-])c1 | 0.355 | –
CC(O)CN(C)C (stereo not given) | -0.307 | –
O=C(Nc1ccc(/C=C/c2ccc(NC(=O)c3cc(S(=O)(=O)O)c4cccnc4c3O)cc2S(=O)(=O)O)c(S(=O)(=O)O)c1)c1cc(S(=O)(=O)O)c2cccnc2c1O | 3.92 | –

SMILES | activation [%] | Potency
CCCC(CCC)C(N)=O | 2.54 | –
COc1ccc(C[C@H](C)NC[C@@H](O)c2ccc(O)c(NC=O)c2)cc1 | -2.03 | –
CCCCCCCN(CC)CCCC(O)c1ccc(NS(C)(=O)=O)cc1 (stereo not given) | -0.0518 | –
CC(C)(C)NC(=O)[C@H]1CC[C@H]2[C@@H]3CC=C4C=C(C(=O)O)CC[C@]4(C)[C@H]3CC[C@]12C | 3.23 | –
COc1ccc(C(=O)Nc2ccccc2CCC2CCCCN2C)cc1 (stereo not given) | -0.108 | –
COC(=O)CCC(=O)CN | 0.0221 | –
OC[C@H]1O[C@@H](n2cnc3c2NC=NC[C@H]3O)C[C@@H]1O | 1.23 | –
CCCCC(=O)O[C@H]1CC[C@H]2[C@@H]3CCc4cc(O)ccc4[C@H]3CC[C@]12C | 0.583 | –
C=C[C@]1(C)C[C@@H](OC(=O)CO)[C@]2(C)[C@H](C)CC[C@]3(CCC(=O)[C@H]32)[C@@H](C)[C@@H]1O | -2.48 | –
C/C=C(/CC[C@@H](C)[C@H]1CC[C@H]2C3=CC[C@H]4[C@H](C)[C@@H](O)CC[C@]4(C)[C@H]3CC[C@]12C)C(C)C | -1.7 | –
CCCCCCC(=O)O[C@H]1CC[C@H]2[C@@H]3CCc4cc(O)ccc4[C@H]3CC[C@]12C | -3.14 | –
N#CC(c1ccc(Cl)cc1)c1c(Cl)cc(-n2ncc(=O)[nH]c2=O)cc1Cl (stereo not given) | 6.83 | –
O=C(O)CO.[NH2-].[NH2-].[Pt+2] | 3 | –
CC1(C)N=C(N)N=C(N)N1c1ccc(Cl)cc1 | 3.6 | –
[O]=[Bi][O][Bi]=[O] | -2.65 | –
O=S(=O)(O)Oc1ccc(C(c2ccc(OS(=O)(=O)O)cc2)c2ccccn2)cc1 | -2.33 | –
CN1CCC(OC(=O)C(Oc2ccc(Cl)cc2)Oc2ccc(Cl)cc2)CC1 | 6.48 | –
CC[C@H](C)[C@H]1O[C@]2(CC[C@@H]1C)C[C@@H]1C[C@@H](C/C=C(\C)[C@@H](O[C@H]3C[C@H](OC)[C@@H](O[C@H]4C[C@H](OC)[C@@H](O)[C@H](C)O4)[C@H](C)O3)[C@@H](C)/C=C/C=C3\CO[C@@H]4[C@H](O)C(C)=C[C@@H](C(=O)O1)[C@]34O)O2 | 0.25 | –
C/C=C1\NC(=O)[C@H]2CSSCC/C=C/[C@H](CC(=O)N[C@H](C(C)C)C(=O)N2)OC(=O)C(C(C)C)NC1=O (stereo not given in full) | -5.57 | –
NNc1nnc(Cc2ccncc2)c2ccccc12 | – | 11.9 µM (active)

— PubChem BioAssay (Tox21)
